Compounds with a hit are over-represented: about 7.9% of the library has one in this group of screens.
KB-V1 MDR tox – kills drug-selected multidrug resistant KB-V1 cells; KB-V1 MDR cells viability, CellTiter-Glo, 72 h; Potency, µM (titrated, usually from 46.1 µM), actives largely listed as cytotoxic; 400,000 tested, 3.4% active; AID 1347076; note: % is set by controls: 0 for no effect and ±100 for the full control effect; nearly all actives have a fitted effect of over 60% in size
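Following 72 h at 37 degrees C with compound, KB-V1 cell viability was read by CellTiter-Glo luminescence, medium being phenol-red-free DMEM plus 10% FBS; concentration-response parameters came from normalized, curve-fitted qHTS data.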
MCF10A rerep – inducers of DNA re-replication in MCF 10A breast cells. MCF 10A DNA re-replication, Hoechst nuclear intensity, 48 h. Potency, µM (doses to about 46.1 µM), without a hit: top-dose activity, positive = re-replication, actives largely listed as activators. 350,000 tested, 2.9% active. AID 624296; note: % of control where 0% means no effect; nearly all actives have a fitted effect of over 50% in size
KB-3-1 tox – kills parental KB-3-1 adenocarcinoma cells; 400,000 tested, 1.4% active; Potency, µM (highest dose often 46.1 µM), actives largely listed as cytotoxic; KB-3-1 viability, CellTiter-Glo ATP luminescence, 72 h; note: % is set by controls: 0 for no effect and ±100 for the full control effect; nearly all actives have a fitted effect of over 60% in size
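Parental KB-3-1 adenocarcinoma cells in phenol-red-free DMEM with 10% FBS were pin-treated with compounds at several concentrations, incubated 72 h at 37 °C, and viability read by CellTiter-Glo luminescence; concentration-effect curves were fitted after normalization.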
HT1080 IDH1KD tx – toxicity to HT-1080 IDH1 knockdown cells (counter line); HT-1080 IDH1 knockdown viability, ATP luminescence, 48 h; Potency, µM (top dose mostly 46.1 µM), for the others: at the top dose activity, negative = toxicity, actives largely listed as cytotoxic; 360,000 tested, 2% active;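 note: 0% = DMSO wells and -100% = cell-free medium wells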
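Cytotoxicity counter-line: IDH1KD HT-1080, 48 h, CellTiter-Glo. Curves classed by r2, magnitude and activity.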
SW480 rereplic – inducers of DNA re-replication in SW480 colon cancer cells. SW480 DNA re-replication, Hoechst DNA content imaging, 48 h. Potency, µM (doses to about 46.1 µM), without a hit: at the highest dose re-replication activation, usual class: activators. 340,000 tested, 1.8% active. AID 624297; note: % of control where 0% means no effect; nearly all actives have a fitted effect of over 55% in size
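SW480 cells exposed to compounds for 48 hr at 37 C, 5% CO2, then Hoechst-stained 40 min. Nuclear DNA content imaged by fluorescence scanning (405 nm excitation, 500-530 nm emission); re-replication scored as increased high-intensity nuclei.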
HT1080-NT tox – kills 2HG-producing HT-1080-NT fibrosarcoma cells; HT-1080-NT fibrosarcoma viability, CellTiter-Glo ATP luminescence, 48 h; Potency, µM (top dose mostly 46.1 µM), without a hit: at the highest dose activity, negative = less viability, actives largely listed as cytotoxic; 360,000 tested, 1.6% active; AID 686970;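 note: NT is the 2HG producing partner of a matched IDH1 knockdown line; 0% = DMSO-treated cells and -100% = media-only wells without cells; nearly all actives have a fitted effect of over 55% in size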
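HT-1080-NT fibrosarcoma cells (2HG-overproducing), 750 cells/well in RPMI with 5% FBS, dosed after 2 h and incubated 48 h at 37C. CellTiter-Glo luminescence normalized to DMSO and no-cell wells; concentration-response curves fitted and classed.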
Active calls of the source: *; i = inactive; u = inconclusive; x = not tested or not shown; [ ] = dose if it differs, or a comment. Calls come from the whole dose curve; as a rule, active = well fitted curve in the direction sought with a large enough effect; inconclusive = small, poorly fitted or top-dose-only effect, or another doubt; inactive = no such curve, though single readings can be large; an effect the other way counts as inactive or inconclusive. Potency is the fitted concentration of half-maximal effect.

SMILES	KB-V1 MDR tox	MCF10A rerep	KB-3-1 tox	HT1080 IDH1KD tx	SW480 rereplic	HT1080-NT tox
Fc1ccccc1COc1ccc2ccccc2c1CNc1nn[nH]n1	i	u	u	16µM*	u	13µM*
CCN(CC)S(=O)(=O)c1ccc(N2CCN(C)CC2)c(NC(=O)Nc2ccc(C)cc2)c1	i	12µM*	i	21µM*	2%	8.2µM*
CCOc1ccc2c(c1)c(=O)c(C(=O)c1ccc(CC)cc1)cn2CC(=O)Nc1ccccc1OC	i	x	i	x	x	x
Cc1c(N=C2C=CC(=O)c3ccccc32)c(=O)n(-c2ccccc2)n1C	i	u	i	18µM*	u	21µM*
Cc1ccc(Cn2ccsc2=NC(=O)COC(=O)C(C)C)cc1	i	2%	16µM*	u	2%	-27%
O=C(c1ccc2ncsc2c1)N1CCN(c2cccc(C(F)(F)F)c2)CC1	u	13µM*	u	8.2µM*	u	8.2µM*
CC[C@]12c3[nH]c4ccc(Cl)cc4c3CCN1C(=O)[C@@H](CC(=O)NCC13CC4CC(CC(C4)C1)C3)C[C@@H]2C(=O)N1CCN(C(=O)c2ccco2)CC1	u	21µM*	u	18µM*	u	u
CCOC(=O)c1sc2ncnc(Nc3cccc(C(=O)O)c3)c2c1C	u	4%	i	5%	u	1%
CCc1ccc(NC(=O)C2CCN(c3cc(C)nc4c(-c5ccc(Cl)cc5)c(C)nn34)CC2)cc1	i	x	i	x	x	x
CCCN1CCN(c2ncnc3c2nnn3Cc2ccccc2)CC1	16µM*	u	u	u	21µM*	-16%
O=C1OC(/C(=C\Nc2cc(Cl)ccc2O)[N+](=O)[O-])c2ccccc21 (centres undefined)	i	15µM*	i	u	u	u
CCc1nnc(NC(=O)c2ccc(C)o2)s1	i	11%	i	26%	4%	18%
CC(=O)C1=C(c2cccc([N+](=O)[O-])c2)N(C(C)=O)n2c(C)nnc2S1	i	23µM*	15µM*	u	u	u
Cc1ccc(Cl)c(NC(=O)CSc2n[nH]c(=O)n2C2CC2)c1Cl	i	-1%	i	0%	4%	19%
COc1cc2c(cc1OC)C(COc1ccc([N+](=O)[O-])cc1)N(C(C)=O)CC2 (centres undefined)	u	-3%	16µM*	-20%	-1%	u
CCOc1cccc2sc(N3CCN(C(=O)c4ccc5ncsc5c4)CC3)nc12	u	4%	i	7%	-66%	7%
CCOC(=O)CSc1nnc(CSc2nc3sc4c(c3c(=O)[nH]2)CCC4)n1-c1ccccc1	i	3%	i	8%	-2%	0%
COC(=O)c1ccc(NS(=O)(=O)c2ccc3[nH]c4c(c3c2)CCCC4)cc1	i	x	i	x	x	x
Clc1ccc(-c2nc(N3CCCCC3)nc3ccccc23)cc1	i	7.9µM*	i	-1%	13µM*	-21%
c1ccc(N2CCN(Cc3ccnc4ccccc34)CC2)cc1	i	5%	16µM*	u	5%	-4%
Cn1c(=O)c2c(nc(CN3CCc4ccccc4C3)n2Cc2ccccc2)n(C)c1=O	i	u	12µM*	-24%	-1%	-17%
COCCNC(=O)CSc1nc(-c2ccccc2C)nc2c1c(=O)n(C)c(=O)n2C	i	x	i	x	x	x
C[N+]12CCCC[C@@H]1CCC(=C(c1cccs1)c1cccs1)C2 (some centres undefined)	x	7%	x	x	-3%	x
CN1CCC2(CC1)Nc1nc(SCc3ccc(Cl)cc3)nn1C1=C2CN(C)CC1	i	5%	u	21µM*	14%	26µM*
O=C(Cn1cncn1)NCc1cccc(C(F)(F)F)c1	i	0.65µM*	i	-4%	-28%	-1%
OCC1(Cc2ccccc2)CCN(Cc2cnc(-c3ccc(Cl)cc3)nc2)CC1	u	u	u	26µM*	-2%	u
O=C(O)CSCC(=O)N1CCN(Cc2ccc3c(c2)OCO3)CC1	i	-4%	i	9%	-6%	5%

Compound activity deposited in PubChem BioAssay by National Center for Advancing Translational Sciences (NCATS).
